Test results: PubChem BioAssay (Tox21)
Results filed as inconclusive are left out. The source made the active and inactive calls. Unless noted, the call rests on the fitted dose curve.

Columns and labels:
[1] = molecular target: Peroxisome proliferator-activated receptor delta (Homo sapiens) (UniProt Q03181); assay: qHTS assay to identify small molecule agonists of the peroxisome proliferator-activated receptor delta (PPARd) signaling pathway (AID 743212)
Procedure, shortened: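 HEK293H PPARd-bla cells; 5 h preincubation 37 C/5% CO2; compound (DMSO) 37 C; LiveBLAzer B/G FRET substrate 2 h RT; fluorescence intensity.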

[2] = qHTS assay to identify small molecule antagonists of the peroxisome proliferator-activated receptor delta (PPARd) signaling pathway - cell viability counter screen (AID 743213; active means well fitted curve in the direction sought with a large enough effect in the repeat runs; an effect the other way counts as inactive or inconclusive; further: nearly all actives have a fitted effect of over 50% in size)
Procedure, shortened: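 In this counter screen, HEK293H cells carrying a UAS-beta-lactamase reporter are co-treated with test compounds and 300 nM L165041 (final) for 17 h at 37 C; cell viability is quantified by CellTiter-Glo luminescence.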

[3] = molecular target: Peroxisome proliferator-activated receptor delta (Homo sapiens) (UniProt Q03181); assay: qHTS assay to identify small molecule antagonists of the peroxisome proliferator-activated receptor delta (PPARd) signaling pathway (AID 743215; active means well fitted inhibition curve with a large enough effect in the signal ratio in the repeat runs, not every such curve was filed as active; the % refers to the signal ratio;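 further: cells stimulated with agonist L165041 at 300 nM final during compound exposure; series mostly up to about 62 µM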)
Procedure, shortened: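 With L165041 present at 300 nM final, compounds were incubated 17 h at 37 C on PPARd UAS-bla HEK293H cells. A FRET-based beta-lactamase substrate was then applied for 2 h at room temperature and fluorescence intensity recorded.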

[4] = qHTS assay to identify small molecule agonists of the farnesoid-X-receptor (FXR) signaling pathway - cell viability counter screen (AID 743218; active means well fitted curve in the direction sought with a large enough effect in the repeat runs; an effect the other way counts as inactive or inconclusive; further: nearly all actives have a fitted effect of over 45% in size)
Procedure, shortened: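 After 16 h at 37 C with test compounds, FXR-bla HEK 293T cells were given LiveBLAzer B/G substrate for 2 h at RT and then CellTiter-Glo; luminescence was taken after 30 min.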

[5] = qHTS assay to identify small molecule antagonists of the farnesoid-X-receptor (FXR) signaling pathway - cell viability counter screen (AID 743221; active means well fitted cell-killing curve with a large enough effect in the repeat runs, not every such curve was filed as active; further: nearly all actives have a fitted effect of over 50% in size)
Procedure, shortened: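 Luminescence from CellTiter-Glo measures cytotoxicity in GeneBLAzer FXR-UAS-bla HEK 293T cells. Cells were exposed to compounds with 50 uM chenodeoxycholic acid (final) for 16 h at 37 C, in wells also used for the reporter readout.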

[6] = molecular target: Vitamin D3 receptor (Homo sapiens) (UniProt P11473); assay: qHTS assay to identify small molecule agonists of the vitamin D receptor (VDR) signaling pathway (AID 743222)
Procedure, shortened: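 VDR-bla cells were seeded, left 4 h, treated with compounds in DMSO for 16 h, incubated 2 h at RT with B/G FRET substrate, and read for fluorescence.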

[7] = qHTS assay to identify small molecule agonists of the vitamin D receptor (VDR) signaling pathway - cell viability counter screen (AID 743224; active means well fitted curve in the direction sought with a large enough effect in the repeat runs; an effect the other way counts as inactive or inconclusive; further: series mostly up to about 63 µM; nearly all actives have a fitted effect of over 50% in size)
Procedure, shortened: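 Here cell health was gauged by luminescent ATP detection (CellTiter-Glo, 30 min RT) in VDR-bla cells that had been incubated with test compounds for 16 h at 37C and 5% CO2.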

[8] = qHTS assay to identify small molecule antagonists of the vitamin D receptor (VDR) signaling pathway - cell viability counter screen (AID 743225; active means well fitted curve in the direction sought with a large enough effect in the repeat runs; an effect the other way counts as inactive or inconclusive; further: nearly all actives have a fitted effect of over 50% in size)
Procedure, shortened: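 Read-out: CellTiter-Glo luminescence measured 30 min after reagent addition at room temperature. Cells were VDR-bla HEK 293T exposed 16 h at 37C, 5% CO2, to compound with 3 nM final calcitriol agonist.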

[9] = qHTS assay to identify small molecule agonists of the NFkB signaling pathway (AID 1159509; active means well fitted curve in the direction sought with a large enough effect in the signal ratio in the repeat runs, not every such curve was filed as active; the % refers to the signal ratio; further: series mostly up to about 61 µM)
Procedure, shortened: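 ME-180 NFkB-bla, 2,000 cells/well, overnight plating; cpd pinned in DMSO, 5 h 37 C; B/G FRET substrate 1.5 h RT; ex 405, em 460/530 nm.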

[10] = qHTS assay to identify small molecule agonists of the NFkB signaling pathway - cell viability counter screen (AID 1159515); further: series mostly up to about 61 µM; nearly all actives have a fitted effect of over 55% in size
Procedure, shortened: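 5 hr compound treatment of NFkB-bla ME-180 cells (2,000/well, seeded overnight beforehand), followed by reporter substrate for 1.5 hr. CellTiter-Glo added afterward; luminescence after 30 min RT.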

[11] = qHTS assay to identify small molecule agonists of the endoplasmic reticulum stress response signaling pathway (AID 1159516; active means well fitted activation curve with a large enough effect in the signal ratio in the repeat runs, not every such curve was filed as active; the % refers to the signal ratio)
Procedure, shortened: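 Reporter HeLa cells (ESRE-beta-lactamase) underwent 5 hr compound incubation at 37 C and 5% CO2 in quantitative HTS format. Detection followed 2 hr of FRET substrate loading at room temperature.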

[12] = qHTS assay to identify small molecule agonists of the endoplasmic reticulum stress response signaling pathway - cell viability counter screen (AID 1159517)
Procedure, shortened: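 HeLa cells carrying an ESRE-driven beta-lactamase reporter receive compound for 5 hr at 37 C. Cell viability is then gauged with CellTiter-Glo by luminescence, 30 min at room temperature.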

[13] = qHTS assay to identify small molecule antagonists of the retinoid-related orphan receptor gamma (ROR-gamma) signaling pathway - cell viability counter screen (AID 1159520; active means well fitted curve in the direction sought with a large enough effect in the repeat runs; an effect the other way counts as inactive or inconclusive; further: nearly all actives have a fitted effect of over 50% in size)
Procedure, shortened: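 Cytotoxicity was read from cellular ATP (CellTiter-Glo luminescence) after 16 hr at 37 C with 1 uM doxycycline induction. The inducer was added 2 hr after compound transfer to Tet-on ROR gamma CHO cells.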

[14] = molecular target: Nuclear receptor ROR-gamma (Homo sapiens) (UniProt P51449); assay: qHTS assay to identify small molecule antagonists of the retinoid-related orphan receptor gamma (ROR-gamma) signaling pathway (AID 1159521; active means well fitted curve in the direction sought with a large enough effect in the repeat runs; an effect the other way counts as inactive or inconclusive)
Procedure, shortened: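 CHO Tet-on RORγ, RORE-luc reporter. Cpd 2 h pre-incubation, then dox hyclate 1 uM final, 16 h, 37 C/5% CO2. ONE-Glo luminescence; decrease = antagonist.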

[15] = qHTS assay to identify small molecule agonists of the AP-1 signaling pathway - cell viability counter screen (AID 1159525); further: nearly all actives have a fitted effect of over 55% in size
Procedure, shortened: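 Luminescent ATP readout (Cell Titer Glo, 30 min RT), normalised to DMSO and tetra n-octyl ammonium bromide controls. Cells were ME-180 AP-1-bla in 0.5% dialyzed FBS Opti-MEM, with a 5 h, 37 °C compound exposure.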

[16] = qHTS assay to identify small molecule agonists of the AP-1 signaling pathway (AID 1159526)
[17] = molecular target: Retinoic acid receptor RXR-alpha (Homo sapiens) (UniProt P19793); assay: qHTS assay to identify small molecule agonists of the RXR signaling pathway (AID 1159527); further: nearly all actives have a fitted effect of over 35% in size
Procedure, shortened: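 Read-out: beta-lactamase FRET ratio (405 nm excitation, 460 and 530 nm emission) after 2 hr substrate loading at room temperature. Cells were RXR-alpha-UAS-bla HEK 293T treated with compounds for 16 hr in 2% charcoal-stripped FBS medium.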

[18] = molecular target: Vitamin D3 receptor (Homo sapiens) (UniProt P11473); assay: qHTS assay to identify small molecule antagonists of the vitamin D receptor (VDR) signaling pathway (AID 743223; active means well fitted inhibition curve with a large enough effect in the signal ratio in the repeat runs, not every such curve was filed as active; the % refers to the signal ratio)
Procedure, shortened: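 Antagonist mode uses 1alpha,25-dihydroxyvitamin D3 at 3 nM final as stimulus. VDR-bla cells receive compounds in DMSO, incubate 16 h at 37C, then a beta-lactamase FRET substrate for 2 h at room temperature before fluorescence measurement.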

[19] = molecular target: Bile acid receptor (Homo sapiens) (UniProt Q96RI1); assay: qHTS assay to identify small molecule antagonists of the farnesoid-X-receptor (FXR) signaling pathway (AID 743217; active means well fitted inhibition curve with a large enough effect in the signal ratio in the repeat runs, not every such curve was filed as active; the % refers to the signal ratio)
Procedure, shortened: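 In this cell-based antagonist screen, inhibition of CDCA-driven (50 uM final) UAS-beta-lactamase expression in HEK 293T cells was measured by FRET fluorescence following 16 h compound exposure at 37 °C.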

[20] = molecular target: Bile acid receptor (Homo sapiens) (UniProt Q96RI1); assay: qHTS assay to identify small molecule agonists of the farnesoid-X-receptor (FXR) signaling pathway (AID 743220; active means well fitted activation curve with a large enough effect in the signal ratio in the repeat runs, not every such curve was filed as active; the % refers to the signal ratio)
Procedure, shortened: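 Beta-lactamase reporter under UAS control in GeneBLAzer FXR HEK 293T cells (5000/well) measured with LiveBLAzer FRET substrate after 2 h at room temperature. Compound exposure lasted 16 h at 37C.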

Measured: Potency

Chain of Retinoic acid receptor RXR-alpha (Homo sapiens) (P19793 whole entry, looked up): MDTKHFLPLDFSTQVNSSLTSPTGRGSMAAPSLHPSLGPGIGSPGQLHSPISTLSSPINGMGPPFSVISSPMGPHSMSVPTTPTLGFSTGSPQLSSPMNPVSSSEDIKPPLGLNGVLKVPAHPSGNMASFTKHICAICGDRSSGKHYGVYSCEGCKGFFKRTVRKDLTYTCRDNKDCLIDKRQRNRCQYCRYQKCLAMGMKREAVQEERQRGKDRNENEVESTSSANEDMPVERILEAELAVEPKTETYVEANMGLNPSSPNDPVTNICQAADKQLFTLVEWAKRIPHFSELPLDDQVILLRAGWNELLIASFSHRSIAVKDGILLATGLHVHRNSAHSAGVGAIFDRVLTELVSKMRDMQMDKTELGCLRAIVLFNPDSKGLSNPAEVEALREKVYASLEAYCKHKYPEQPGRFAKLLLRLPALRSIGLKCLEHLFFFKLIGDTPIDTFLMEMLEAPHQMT
Chain of Peroxisome proliferator-activated receptor delta (Homo sapiens) (Q03181 whole entry, looked up): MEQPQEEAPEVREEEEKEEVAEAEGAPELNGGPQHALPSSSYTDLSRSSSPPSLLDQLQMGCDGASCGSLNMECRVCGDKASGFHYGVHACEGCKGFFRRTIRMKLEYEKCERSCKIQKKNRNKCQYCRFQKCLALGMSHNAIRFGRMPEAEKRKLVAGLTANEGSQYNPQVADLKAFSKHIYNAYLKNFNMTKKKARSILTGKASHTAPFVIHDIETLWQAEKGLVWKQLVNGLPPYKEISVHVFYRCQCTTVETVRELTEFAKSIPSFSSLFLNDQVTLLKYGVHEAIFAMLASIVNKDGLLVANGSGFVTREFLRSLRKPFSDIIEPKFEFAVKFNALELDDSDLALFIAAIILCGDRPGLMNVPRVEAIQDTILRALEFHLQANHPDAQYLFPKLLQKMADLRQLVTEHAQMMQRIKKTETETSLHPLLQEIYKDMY
Chain of Vitamin D3 receptor (Homo sapiens) (P11473 whole entry, looked up): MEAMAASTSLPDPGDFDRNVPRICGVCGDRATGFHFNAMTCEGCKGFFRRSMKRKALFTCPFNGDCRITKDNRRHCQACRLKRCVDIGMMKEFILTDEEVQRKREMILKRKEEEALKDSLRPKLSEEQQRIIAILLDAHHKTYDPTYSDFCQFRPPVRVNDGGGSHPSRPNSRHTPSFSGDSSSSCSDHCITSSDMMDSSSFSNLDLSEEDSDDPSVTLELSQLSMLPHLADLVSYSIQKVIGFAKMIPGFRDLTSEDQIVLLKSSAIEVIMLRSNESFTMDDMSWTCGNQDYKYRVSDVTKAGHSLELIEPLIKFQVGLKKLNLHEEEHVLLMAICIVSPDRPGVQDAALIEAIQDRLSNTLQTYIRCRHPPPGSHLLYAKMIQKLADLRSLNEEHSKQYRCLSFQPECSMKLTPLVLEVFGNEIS
Chain of Bile acid receptor (Homo sapiens) (Q96RI1 whole entry, looked up): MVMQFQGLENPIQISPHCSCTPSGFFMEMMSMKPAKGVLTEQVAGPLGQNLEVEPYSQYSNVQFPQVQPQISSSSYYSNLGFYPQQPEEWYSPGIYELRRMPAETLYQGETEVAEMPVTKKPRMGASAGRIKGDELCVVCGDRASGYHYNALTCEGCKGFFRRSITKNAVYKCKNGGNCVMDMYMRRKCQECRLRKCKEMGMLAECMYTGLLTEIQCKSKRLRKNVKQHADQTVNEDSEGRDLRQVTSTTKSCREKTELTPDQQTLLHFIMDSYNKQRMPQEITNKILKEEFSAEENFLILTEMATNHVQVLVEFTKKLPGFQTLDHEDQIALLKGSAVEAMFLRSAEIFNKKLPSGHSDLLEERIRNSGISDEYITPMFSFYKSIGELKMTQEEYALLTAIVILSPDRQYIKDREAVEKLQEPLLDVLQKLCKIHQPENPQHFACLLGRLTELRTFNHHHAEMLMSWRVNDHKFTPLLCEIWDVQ

O=C(OCC1CCC2OC2C1)C1CCC2OC2C1 (configuration not stated)
inactive: [1] | [2] | [3] | [4] | [5] | [6] | [7] | [8] | [9] | [10] | [11] | [12] | [13] | [14] | [15] | [16] | [17]

CCCCCCCC=O
inactive: [2] | [4] | [5] | [6] | [18] | [7] | [8] | [9] | [10] | [11] | [12] | [13] | [14] | [15] | [16] | [17]

CCCCCCCCCCCC(=O)OC
inactive: [1] | [2] | [3] | [19] | [4] | [20] | [5] | [6] | [18] | [7] | [8] | [9] | [11] | [12] | [13] | [14] | [15] | [16] | [17]

COc1ccc(CCC(C)=O)cc1
inactive: [1] | [2] | [3] | [19] | [4] | [20] | [5] | [6] | [7] | [8] | [10] | [11] | [12] | [13] | [14] | [15] | [16] | [17]

CC(CCO)CC(C)(C)C (configuration not stated)
inactive: [2] | [4] | [5] | [6] | [7] | [8] | [9] | [11] | [12] | [13] | [14] | [15] | [16] | [17]

CCCCC(C=O)CC (configuration not stated)
inactive: [1] | [2] | [3] | [19] | [4] | [20] | [5] | [6] | [7] | [8] | [9] | [12] | [14] | [15] | [16] | [17]

NCCN1CCNCC1
inactive: [1] | [2] | [3] | [4] | [5] | [6] | [18] | [7] | [8] | [9] | [12] | [13] | [14] | [15] | [16] | [17]

CN/C(=C\[N+](=O)[O-])NCCSCc1csc(CN(C)C)n1
inactive: [1] | [2] | [3] | [4] | [5] | [7] | [8] | [9] | [10] | [12] | [13] | [14] | [15] | [16] | [17]

CC(C)OP(=O)(CP(=O)(OC(C)C)OC(C)C)OC(C)C
inactive: [1] | [2] | [3] | [19] | [4] | [20] | [5] | [6] | [18] | [7] | [8] | [9] | [12] | [14] | [15] | [16] | [17]

O=C(O)CCCCCCCCC(=O)O
inactive: [1] | [2] | [3] | [19] | [4] | [20] | [5] | [6] | [18] | [7] | [8] | [9] | [12] | [13] | [14] | [15] | [16] | [17]

C=Cc1ccc(C)cc1
inactive: [1] | [2] | [3] | [4] | [5] | [6] | [18] | [7] | [8] | [9] | [11] | [12] | [13] | [14] | [15] | [16] | [17]

CC1(C)S[C@@H]2[C@H](NC(=O)COc3ccccc3)C(=O)N2[C@H]1C(=O)O
inactive: [1] | [2] | [3] | [4] | [5] | [6] | [7] | [8] | [9] | [11] | [12] | [13] | [14] | [15] | [16] | [17]

CC1(C)CC(N)CC(C)(CN)C1 (configuration not stated)
inactive: [1] | [2] | [3] | [4] | [5] | [7] | [8] | [9] | [11] | [12] | [14] | [15] | [16] | [17]

CCCCOC(=O)c1ccc(N)cc1
inactive: [1] | [2] | [3] | [4] | [5] | [6] | [18] | [7] | [8] | [9] | [10] | [12] | [14] | [15] | [16] | [17]

CNC(=S)N(C)C
inactive: [2] | [4] | [5] | [6] | [7] | [8] | [9] | [10] | [12] | [14] | [15] | [16] | [17]

CC(C)c1cccc(C(C)C)c1
inactive: [1] | [2] | [3] | [19] | [4] | [20] | [5] | [6] | [18] | [7] | [8] | [9] | [12] | [13] | [14] | [15] | [16] | [17]

COc1ccc(C)cc1N
inactive: [1] | [2] | [3] | [4] | [5] | [6] | [7] | [8] | [9] | [11] | [12] | [14] | [15] | [16] | [17]

Nc1ccc(Cl)c(N)c1
inactive: [1] | [2] | [3] | [19] | [20] | [5] | [6] | [7] | [8] | [9] | [10] | [12] | [13] | [14] | [15] | [16] | [17]
